Results filed as inconclusive are left out. Activity calls are given as the source filed them. How the source made its calls: active means hit-call score of the fitted dose curve at least 0.9, where 1 is the maximum; inconclusive means response in the unintended direction; inactive means score below 0.9.
Read-out: Glyceraldehyde-3-phosphate dehydrogenase (Homo sapiens) (UniProt P04406)
Assay: CLD_GAPDH_48hr: CellzDirect (CLD) Gene Expression Assay for Baseline Control (Glyceraldehyde 3-phosphate dehydrogenase) at 48 hours (AID 2283706);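 further: active means higher GAPDH mRNA than DMSO vehicle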
Description: CLD_48hr is a cell-based, multiplexed-readout assay that uses hepatocyte, a human liver primary cell, with measurements taken at 48 hours after chemical dosing in a 96-well plate.CLD_GAPDH_48hr is one of 16 assay component(s) measured or calculated from the CLD_48hr assay. It is designed to make measurements of mRNA induction, a form of inducible reporter, as detected with chemiluminescence signals by Quantitative Nuclease Protection Assay (qNPA) technology.Data from the assay component CLD_GAPDH_48hr was analyzed at the endpoint, CLD_GAPDH_48hr, in the positive analysis fitting direction relative to DMSO as the negative control and baseline of activity. Using a type of inducible reporter, gain-of-signal activity can be used to understand changes in the reporter gene as they relate to the gene GAPDH. Furthermore, this assay endpoint can be referred to as a secondary readout, because this assay has produced multiple assay endpoints where this one serves a background control function. To generalize the intended target to other relatable targets, this assay endpoint is annotated to the background measurement intended target family, where subfamily is baseline control.
Human hepatocyte cultures were treated daily for two consecutive days with fresh dosing solutions containing appropriate concentrations of the 320 ToxCast chemicals (chemical identities were blinded to CellzDirect and other ToxCast collaborators), vehicle control (0.2% DMSO), and positive control inducers as summarized in Table 1. Due to the large number of treatment groups and chemicals examined, the ToxCast chemicals were divided into two groups (spanning two independent cultures of hepatocytes from separate donor preparations (Hu778: ToxCast plates 1 and 2; Hu776: ToxCast plates 3 and 4). Each preparation of human hepatocyte cultures was treated with respective vehicle control, medium only control, set of six positive controls/reference chemicals for the five hepatic receptor pathways, and a subset of eight of the ToxCast chemicals (indoxacarb, pyrithiobac-sodium, norflurazon, cyhalofop-butyl, methomyl, thiram, acetochlor, and propiconazole). These replicate data, coupled with internal replicates designed within the blinded ToxCast chemical library, provided additional data to evaluate interindividual differences between hepatocyte preparations and their potential impact on chemical profiles.Cell morphology and integrity were evaluated using phase-contrast microscopy as an indicator of hepatocyte cell health (Tyson & Green, 1987). Cultures for each treatment group (i.e., media, vehicle [0.2% DMSO], positive control inducers [multiple concentrations], and the ToxCast chemicals [multiple concentrations]) were observed and cell morphology was assessed relative to vehicle control cultures at each harvest time point (0, 6, 24, or 48 h). […] Images were evaluated at the conclusion of the study to assess changes in cell integrity and account for the effects of chemical exposure on uncharacteristic changes in concentration-dependent gene expression profiles. The results from these determinations of apparent cytotoxicity were annotated (yes/no) alongside the corresponding qNPA data for reference.At the conclusion of each treatment period, hepatocyte cultures (96-well) were washed with 1 volume of HBSS, lysed by addition of 25 ul ArrayPlate lysis buffer (HTG, Tucson, AZ), and 70 ul/well of Denaturation Oil, denatured by incubation at 95C for 10 min, and frozen at approximately -70C until analysis by nuclease protection assay (qNPA) (Roberts et al., 2007). For qNPA analysis, cell lysates were thawed at 50C for approximately 30 min, qNPA probes were added, and samples were incubated at 95C for 10 min to begin the detection process by denaturing the target RNA, dissociating the duplexes and secondary structure hybridization. At the conclusion of the hybridization period, S1 nuclease reagent was added to each sample to digest all nonprotected nucleotides at 50C for 60-90 min. […]

Sequence of Glyceraldehyde-3-phosphate dehydrogenase (Homo sapiens) (P04406 whole entry, looked up): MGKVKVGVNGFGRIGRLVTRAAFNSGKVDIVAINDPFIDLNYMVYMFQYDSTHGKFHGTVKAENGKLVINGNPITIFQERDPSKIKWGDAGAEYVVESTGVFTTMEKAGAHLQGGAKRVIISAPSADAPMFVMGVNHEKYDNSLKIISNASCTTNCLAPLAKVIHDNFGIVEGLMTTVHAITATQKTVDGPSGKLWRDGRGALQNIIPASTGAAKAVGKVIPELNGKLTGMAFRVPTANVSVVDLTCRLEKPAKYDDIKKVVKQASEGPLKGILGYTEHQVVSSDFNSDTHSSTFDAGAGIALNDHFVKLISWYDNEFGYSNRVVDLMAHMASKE

Q: How did the outcome turn out when CCCSP(=O)(OCC)SCCC was run?
A: inactive

Q: With CN(C)NC(=O)CCC(=O)O as the compound, how does the outcome read?
A: inactive

Q: For CCCCOC(=O)c1ccccc1C(=O)O, which outcome is on record?
A: inactive

Q: With CC1=NNC(=O)N(/N=C/c2cccnc2)C1 as the compound, how does the outcome read?
A: inactive

Q: For Nc1nc(N)nc(NC2CC2)n1, which outcome is on record?
A: inactive

Q: For S=C1NCCN1, which outcome is on record?
A: inactive

Q: With C[N+]1(C)CCCCC1 as the compound, how does the outcome read?
A: inactive

Q: How did the outcome turn out when COP(=O)(NC(C)=O)SC (centres undefined) was run?
A: inactive

Q: How did the outcome turn out when CC(=NC#N)N(C)Cc1ccc(Cl)nc1 was run?
A: inactive

Q: CCC(=NOC/C=C/Cl)C1=C(O)CC(C2CCOCC2)CC1=O (centres undefined) was tested. Which outcome did it give?
A: inactive

Q: For CC1(C(=O)Nc2ccc(O)c(Cl)c2Cl)CCCCC1, which outcome is on record?
A: inactive

Q: Which outcome does the source give for N#CSCSC#N here?
A: inactive

Q: Which outcome does the source give for CN(C)C(=O)Nc1cccc(C(F)(F)F)c1 here?
A: inactive

Q: How did the outcome turn out when CNC(=O)ON=C(SC)C(=O)N(C)C was run?
A: inactive

Q: With CCC(CC)Nc1c([N+](=O)[O-])cc(C)c(C)c1[N+](=O)[O-] as the compound, how does the outcome read?
A: inactive

Q: With O=c1ccc(=O)[nH][nH]1 as the compound, how does the outcome read?
A: inactive

Q: CCOC(=O)CC(SP(=O)(OC)OC)C(=O)OCC (centres undefined) was tested. Which outcome did it give?
A: inactive

Q: COc1cc(OC)nc(Sc2cccc(Cl)c2C(=O)O)n1 was tested. Which outcome did it give?
A: inactive

Q: With CCOP(=O)(OCC)Oc1cc(C)nc(C(C)C)n1 as the compound, how does the outcome read?
A: inactive

Q: How did the outcome turn out when CC(C)=CC1C(C(=O)OCN2C(=O)C3=C(CCCC3)C2=O)C1(C)C (centres undefined) was run?
A: inactive

Q: With CCCOc1nn(C(=O)NS(=O)(=O)c2ccccc2C(=O)OC)c(=O)n1C as the compound, how does the outcome read?
A: inactive

Q: Which outcome does the source give for COP(=O)(OC)OC(Br)C(Cl)(Cl)Br (centres undefined) here?
A: inactive

Q: Nc1c(Cl)cc([N+](=O)[O-])cc1Cl was tested. Which outcome did it give?
A: inactive

Q: With CCc1cccc(C)c1N(C(=O)CCl)C(C)COC (centres undefined) as the compound, how does the outcome read?
A: inactive

Q: Which outcome does the source give for CSc1nnc(C(C)(C)C)c(=O)n1N here?
A: inactive

Q: With CC[C@H](C)[C@H]1O[C@]2(C=C[C@@H]1C)C[C@@H]1C[C@@H](C/C=C(\C)[C@@H](O[C@H]3C[C@H](OC)[C@@H](O[C@H]4C[C@H](OC)[C@@H](NC)[C@H](C)O4)[C@H](C)O3)[C@@H](C)/C=C/C=C3\CO[C@@H]4[C@H](O)C(C)=C[C@@H](C(=O)O1)[C@]34O)O2 as the compound, how does the outcome read?
A: inactive

Q: With CSC1=N[C@@](C)(c2ccccc2)C(=O)N1Nc1ccccc1 as the compound, how does the outcome read?
A: inactive

Q: Cc1nn(-c2cc(NS(C)(=O)=O)c(Cl)cc2Cl)c(=O)n1C(F)F was tested. Which outcome did it give?
A: inactive

Q: CC(C)N(C(=O)SCC(Cl)=C(Cl)Cl)C(C)C was tested. Which outcome did it give?
A: inactive

Q: Which outcome does the source give for CCc1cnc(C2=NC(C)(C(C)C)C(=O)N2)c(C(=O)O)c1 (centres undefined) here?
A: inactive

Q: How did the outcome turn out when CNC(=O)ON=C(C)SC was run?
A: inactive

Q: Which outcome does the source give for CN1COCN(Cc2cnc(Cl)s2)C1=N[N+](=O)[O-] here?
A: inactive

Q: CCCOCC(=Nc1ccc(Cl)cc1C(F)(F)F)n1ccnc1 was tested. Which outcome did it give?
A: inactive

Q: Which outcome does the source give for CN(C)[C@@H]1C(=O)C(C(N)=O)=C(O)[C@@]2(O)C(=O)C3=C(O)c4c(O)cccc4[C@@](C)(O)[C@H]3[C@H](O)[C@@H]12 here?
A: inactive

Reference: PubChem BioAssay (EPA / NIEHS)
